From PMC7862700, “An all-to-all approach to the identification of sequence-specific readers for epigenetic DNA modifications on cytosine” come the findings set out here.

Common to all, as to experiment: DAPPL (digital affinity profiling via proximity ligation, sequencing); 10 mM Tris-HCl pH 7.5, 50 mM NaCl, 1 mM DTT, 4% glycerol, room temperature, 30 min; GST-TFs on glutathione beads, 16-mer random dsDNA library, 0.1% formaldehyde crosslink after washing; high values mean tight binding
Common to all, as to conditions: protein: recombinant; tags: N-terminal GST; dsDNA, one strand shown

For assay [1], the target named is T1, ERF (Homo sapiens, UniProt P50548 1-548).
T1 sequence: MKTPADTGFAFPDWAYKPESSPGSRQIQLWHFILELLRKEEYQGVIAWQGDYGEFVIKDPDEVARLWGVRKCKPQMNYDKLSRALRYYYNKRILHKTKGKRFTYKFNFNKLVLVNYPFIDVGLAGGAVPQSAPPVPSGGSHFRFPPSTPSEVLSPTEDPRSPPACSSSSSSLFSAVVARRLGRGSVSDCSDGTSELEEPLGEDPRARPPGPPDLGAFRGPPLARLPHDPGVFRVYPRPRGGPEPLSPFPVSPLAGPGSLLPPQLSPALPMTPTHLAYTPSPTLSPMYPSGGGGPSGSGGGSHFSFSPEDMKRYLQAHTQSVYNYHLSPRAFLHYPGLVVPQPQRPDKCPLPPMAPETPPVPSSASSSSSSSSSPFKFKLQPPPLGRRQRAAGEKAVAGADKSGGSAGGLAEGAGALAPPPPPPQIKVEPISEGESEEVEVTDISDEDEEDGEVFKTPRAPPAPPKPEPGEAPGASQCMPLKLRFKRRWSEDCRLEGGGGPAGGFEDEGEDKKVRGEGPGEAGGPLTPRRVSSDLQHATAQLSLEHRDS
Put shortly:
(§1)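 Each value of binding signal is a hexamer's read frequency for a factor divided by the same hexamer's frequency in the tag-only sample. Barcoded, bead-captured GST fusions of human transcription factors made in yeast were pooled with that sample and incubated with 200 nmole of a random double-stranded 16-mer DNA library in Tris/NaCl/DTT/glycerol buffer at room temperature for 30 min. Washing, 0.1% formaldehyde crosslinking, proximity ligation, PCR and Illumina NextSeq500 sequencing followed.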

For assay [2], the target named is T2, ETV3L (Homo sapiens, UniProt Q6ZN32 1-361).
T2 sequence: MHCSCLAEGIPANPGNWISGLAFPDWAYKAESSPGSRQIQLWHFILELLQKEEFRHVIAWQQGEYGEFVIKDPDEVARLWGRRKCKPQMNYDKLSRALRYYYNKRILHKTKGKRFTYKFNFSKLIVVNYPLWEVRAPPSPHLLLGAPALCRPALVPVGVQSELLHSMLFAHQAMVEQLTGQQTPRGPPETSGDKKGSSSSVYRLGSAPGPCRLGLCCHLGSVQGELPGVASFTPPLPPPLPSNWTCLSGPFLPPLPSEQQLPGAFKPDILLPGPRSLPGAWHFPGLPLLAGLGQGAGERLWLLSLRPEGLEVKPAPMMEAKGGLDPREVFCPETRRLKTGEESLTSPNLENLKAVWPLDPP
Put shortly:
as §1

Assay [3] deals with T3, ETS2 (Homo sapiens, UniProt P15036 1-469).
T3 sequence: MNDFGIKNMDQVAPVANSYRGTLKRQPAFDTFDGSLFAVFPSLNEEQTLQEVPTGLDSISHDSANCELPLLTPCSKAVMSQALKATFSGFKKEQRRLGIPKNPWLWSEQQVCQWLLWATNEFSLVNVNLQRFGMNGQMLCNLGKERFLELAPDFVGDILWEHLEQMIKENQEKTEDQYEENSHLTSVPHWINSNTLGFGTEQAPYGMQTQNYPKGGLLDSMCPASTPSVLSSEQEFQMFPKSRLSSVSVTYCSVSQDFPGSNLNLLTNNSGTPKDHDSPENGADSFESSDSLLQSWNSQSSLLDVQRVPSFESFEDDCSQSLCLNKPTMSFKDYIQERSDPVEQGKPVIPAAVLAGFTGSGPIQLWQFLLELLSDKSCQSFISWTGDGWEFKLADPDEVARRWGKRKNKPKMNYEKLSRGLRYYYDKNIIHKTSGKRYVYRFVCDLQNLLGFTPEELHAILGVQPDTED
Put shortly:
as §1

Assay [4] concerns the target T4, SPDEF (Homo sapiens, UniProt O95238 1-335).
T4 sequence: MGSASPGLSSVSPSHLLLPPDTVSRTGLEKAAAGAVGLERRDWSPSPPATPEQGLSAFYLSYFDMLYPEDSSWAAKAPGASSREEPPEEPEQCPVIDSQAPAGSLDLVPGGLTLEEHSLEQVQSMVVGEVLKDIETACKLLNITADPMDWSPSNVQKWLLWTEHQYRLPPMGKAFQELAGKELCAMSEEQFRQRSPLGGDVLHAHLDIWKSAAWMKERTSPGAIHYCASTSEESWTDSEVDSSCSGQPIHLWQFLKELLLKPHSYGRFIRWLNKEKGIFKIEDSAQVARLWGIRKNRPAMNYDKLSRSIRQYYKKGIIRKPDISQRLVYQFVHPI
In outline: as §1

Assay [5] addresses T5, ETV7 (Homo sapiens, UniProt Q9Y603 1-341).
T5 sequence: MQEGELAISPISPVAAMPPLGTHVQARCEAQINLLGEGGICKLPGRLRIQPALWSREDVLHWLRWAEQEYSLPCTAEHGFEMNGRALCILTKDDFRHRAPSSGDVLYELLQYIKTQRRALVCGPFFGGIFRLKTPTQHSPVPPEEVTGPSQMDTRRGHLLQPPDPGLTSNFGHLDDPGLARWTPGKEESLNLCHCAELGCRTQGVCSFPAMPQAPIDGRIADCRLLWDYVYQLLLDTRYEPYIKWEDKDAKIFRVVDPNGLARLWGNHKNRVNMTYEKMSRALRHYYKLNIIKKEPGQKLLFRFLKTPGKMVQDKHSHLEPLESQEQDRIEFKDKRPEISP
In outline: as §1

Assay [6] deals with T6, ELF5 (Homo sapiens, UniProt Q9UKW6-2 1-255).
T6 sequence: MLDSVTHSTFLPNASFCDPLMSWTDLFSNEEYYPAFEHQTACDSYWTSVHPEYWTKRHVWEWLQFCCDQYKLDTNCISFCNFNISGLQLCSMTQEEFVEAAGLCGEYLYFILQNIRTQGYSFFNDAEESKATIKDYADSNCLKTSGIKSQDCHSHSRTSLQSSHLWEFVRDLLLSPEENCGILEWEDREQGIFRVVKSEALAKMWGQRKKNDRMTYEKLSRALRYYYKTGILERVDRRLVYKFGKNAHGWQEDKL
In outline: as §1

Assay [7] has as its target T7, ETV3 (Homo sapiens, UniProt P41162-2 1-143).
T7 sequence: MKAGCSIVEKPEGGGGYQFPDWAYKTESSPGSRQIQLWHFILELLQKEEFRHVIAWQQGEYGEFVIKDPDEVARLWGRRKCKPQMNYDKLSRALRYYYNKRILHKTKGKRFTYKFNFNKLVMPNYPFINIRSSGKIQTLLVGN
In outline:
as §1

The target in assay [8] is ETV6 (Homo sapiens, UniProt P41212 1-452). In outline:
as §1

ETV6, sequence (P41212 whole entry): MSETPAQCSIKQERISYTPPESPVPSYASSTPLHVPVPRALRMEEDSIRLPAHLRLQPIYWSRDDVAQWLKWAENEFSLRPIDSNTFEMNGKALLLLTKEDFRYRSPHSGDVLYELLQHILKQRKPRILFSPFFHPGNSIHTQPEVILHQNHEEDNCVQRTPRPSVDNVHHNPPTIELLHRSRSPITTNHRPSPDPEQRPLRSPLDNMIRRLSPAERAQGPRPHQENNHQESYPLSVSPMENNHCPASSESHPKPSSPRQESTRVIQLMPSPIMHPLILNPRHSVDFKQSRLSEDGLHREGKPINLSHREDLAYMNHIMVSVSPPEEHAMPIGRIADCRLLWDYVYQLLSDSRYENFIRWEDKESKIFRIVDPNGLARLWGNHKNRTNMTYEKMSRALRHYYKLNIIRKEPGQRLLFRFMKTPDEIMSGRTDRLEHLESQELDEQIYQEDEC

As for GAAACT, the binding signal was 1.03 fold enrichment (6-mer frequency, TF over GST control) in assay [1]; 1.22 fold enrichment (6-mer frequency, TF over GST control) in assay [2]; 1.22 fold enrichment (6-mer frequency, TF over GST control) in assay [3]; 1.13 fold enrichment (6-mer frequency, TF over GST control) in assay [4]; 1.31 fold enrichment (6-mer frequency, TF over GST control) in assay [5]; 1.28 fold enrichment (6-mer frequency, TF over GST control) in assay [6]. The binding signal in assay [7] was 1.16 fold enrichment (6-mer frequency, TF over GST control); in assay [8], 1.2 fold enrichment (6-mer frequency, TF over GST control).
Regarding CTGGAC, the binding signal in assay [1] was 1.03 fold enrichment (6-mer frequency, TF over GST control); in assay [2], 1.22 fold enrichment (6-mer frequency, TF over GST control); in assay [3] it was 1.07 fold enrichment (6-mer frequency, TF over GST control); in assay [4], 1.12 fold enrichment (6-mer frequency, TF over GST control); in assay [5], 1.09 fold enrichment (6-mer frequency, TF over GST control); in assay [6], 1.16 fold enrichment (6-mer frequency, TF over GST control). The binding signal in assay [7] is 1.06 fold enrichment (6-mer frequency, TF over GST control); in assay [8], 1.09 fold enrichment (6-mer frequency, TF over GST control).
In the case of ACCCAA, the binding signal in assay [1] is 1.13 fold enrichment (6-mer frequency, TF over GST control); in assay [2] it was 1.13 fold enrichment (6-mer frequency, TF over GST control); in assay [3], 1.04 fold enrichment (6-mer frequency, TF over GST control); in assay [4] it was 1.04 fold enrichment (6-mer frequency, TF over GST control); in assay [5] it was 1.14 fold enrichment (6-mer frequency, TF over GST control); in assay [6], 1.06 fold enrichment (6-mer frequency, TF over GST control). Also, the binding signal in assay [7] was 1.01 fold enrichment (6-mer frequency, TF over GST control); in assay [8], 1.09 fold enrichment (6-mer frequency, TF over GST control).
Consider CTCGGC, for which the binding signal was 1.34 fold enrichment (6-mer frequency, TF over GST control) in assay [1]; 1.26 fold enrichment (6-mer frequency, TF over GST control) in assay [2]; 1.31 fold enrichment (6-mer frequency, TF over GST control) in assay [3]; 1.22 fold enrichment (6-mer frequency, TF over GST control) in assay [4]; 1.34 fold enrichment (6-mer frequency, TF over GST control) in assay [5]; 1.34 fold enrichment (6-mer frequency, TF over GST control) in assay [6]. Besides, the binding signal in assay [7] was 1.36 fold enrichment (6-mer frequency, TF over GST control); in assay [8], 1.37 fold enrichment (6-mer frequency, TF over GST control).
In the case of ACCGCC, the binding signal in assay [1] was 1.21 fold enrichment (6-mer frequency, TF over GST control); in assay [2] it was 1.25 fold enrichment (6-mer frequency, TF over GST control); in assay [3], 1.24 fold enrichment (6-mer frequency, TF over GST control); in assay [4], 1.29 fold enrichment (6-mer frequency, TF over GST control); in assay [5] it was 1.21 fold enrichment (6-mer frequency, TF over GST control); in assay [6] it was 1.23 fold enrichment (6-mer frequency, TF over GST control). Moreover, the binding signal was 1.44 fold enrichment (6-mer frequency, TF over GST control) in assay [7] and 1.26 fold enrichment (6-mer frequency, TF over GST control) in assay [8].
On to GGTATA, for which the binding signal in assay [1] was 1.18 fold enrichment (6-mer frequency, TF over GST control); in assay [2] it was 1.12 fold enrichment (6-mer frequency, TF over GST control); in assay [3], 1.08 fold enrichment (6-mer frequency, TF over GST control); in assay [4], 1.12 fold enrichment (6-mer frequency, TF over GST control); in assay [5], 1.13 fold enrichment (6-mer frequency, TF over GST control); in assay [6], 1.09 fold enrichment (6-mer frequency, TF over GST control). Further, the binding signal in assay [7] is 1.11 fold enrichment (6-mer frequency, TF over GST control); in assay [8] it was 1.03 fold enrichment (6-mer frequency, TF over GST control).
GCTACA: the binding signal was 1.2 fold enrichment (6-mer frequency, TF over GST control) in assay [1]; 1.29 fold enrichment (6-mer frequency, TF over GST control) in assay [2]; 1.17 fold enrichment (6-mer frequency, TF over GST control) in assay [3]; 1.25 fold enrichment (6-mer frequency, TF over GST control) in assay [4]; 1.18 fold enrichment (6-mer frequency, TF over GST control) in assay [5]; 1.19 fold enrichment (6-mer frequency, TF over GST control) in assay [6]. The binding signal is 1.17 fold enrichment (6-mer frequency, TF over GST control) in assay [7] and 1.17 fold enrichment (6-mer frequency, TF over GST control) in assay [8].
With GGTTTC, the binding signal was 1.49 fold enrichment (6-mer frequency, TF over GST control) in assay [1]; 1.52 fold enrichment (6-mer frequency, TF over GST control) in assay [2]; 1.52 fold enrichment (6-mer frequency, TF over GST control) in assay [3]; 1.55 fold enrichment (6-mer frequency, TF over GST control) in assay [4]; 1.38 fold enrichment (6-mer frequency, TF over GST control) in assay [5]; 1.52 fold enrichment (6-mer frequency, TF over GST control) in assay [6]. Further, the binding signal in assay [7] is 1.46 fold enrichment (6-mer frequency, TF over GST control); in assay [8], 1.51 fold enrichment (6-mer frequency, TF over GST control).
